Source: PubChem BioAssay (Tox21)
Inconclusive results are not listed. The source made the active and inactive calls. Unless noted, calls come from the whole dose curve; as a rule, active = well fitted curve in the direction sought with a large enough effect in the repeat runs; inconclusive = weak or mixed curves; inactive = no such curve, though single readings can be large; an effect the other way counts as inactive or inconclusive.

Key:
[1] = qHTS assay for small molecule agonists of the p53 signaling pathway (AID 651631; calls by dose curve; note: nearly all actives have a fitted effect of over 15% in size)
Method in brief: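 HCT-116 cells carrying a beta-lactamase reporter under p53 response elements were dosed with compound for 16 h at 37 °C. LiveBLAzer B/G FRET substrate was then added for 2 h at room temperature, and fluorescence intensity was read to detect pathway agonism.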

[2] = qHTS assay for small molecules that induce genotoxicity in human embryonic kidney cells expressing luciferase-tagged ATAD5 (AID 651632); note: nearly all actives have a fitted effect of over 15% in size
Method in brief: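 Cells were seeded at 2,000 per well, dosed with compound, and incubated 16 hr at 37C in 5% CO2. Luciferase activity was then quantified after a 30 min room-temperature incubation with Amplite.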

[3] = qHTS assay for small molecule agonists of the p53 signaling pathway - cell viability (AID 651633; calls by dose curve;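 note: p53RE-bla HCT reporter cells with a stable beta-lactamase p53 reporter; nearly all actives have a fitted effect of over 30% in size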)
Method in brief: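 Viability counter-read: CellTiter-Glo luminescence (30 min, room temperature) in the same p53RE-bla plates. These plates had been exposed to compounds for 16 h at 37 C.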

[4] = qHTS assay for small molecules that induce genotoxicity in human embryonic kidney cells expressing luciferase-tagged ATAD5 - cell viability (AID 651634; calls by dose curve; note: nearly all actives have a fitted effect of over 25% in size)
Method in brief: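 Cells (HEK293T, luciferase-tagged ATAD5) are seeded at 2,000 per well, dosed with compound or DMSO vehicle, and incubated 15.5 hr at 37C and 5% CO2. CellTiter-Fluor is added for 30 min before fluorescence is measured.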

[5] = qHTS assay for small molecule disruptors of the mitochondrial membrane potential - cell viability (AID 720634; calls by dose curve;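 note: human HepG2 liver cancer cells; nearly all actives have a fitted effect of over 20% in size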)
Method in brief: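 Cytotoxicity was measured by ATP quantitation in HepG2 wells that had first been treated with compound for 1 hr and stained with m-MPI dye; CellTiter-Glo incubation was 30 min at room temperature.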

[6] = qHTS assay to test for compound auto fluorescence at 590 nm (red) in HepG2 cells (AID 720674)
Method in brief: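 Red autofluorescence (Ex/Em 540/590 nm, Rose Bengal sodium equivalents) was measured in HepG2 cells, 2,000 per well in MEM plus 10% FBS, plated overnight at 37 C. Readings were taken 1 hr after adding 23 nL compound or DMSO, at 37 C and 5% CO2.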

[7] = qHTS assay to test for compound auto fluorescence at 535 nm (green) in HepG2 cells (AID 720675)
[8] = qHTS assay to test for compound auto fluorescence at 460 nm (blue) in HEK293 cells (AID 720678)
Method in brief: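 Measured: blue fluorescence (Ex 405/Em 460 nm) of compound-treated HEK293 cells, incubated overnight at 37C with 5% CO2 and scaled to triamterene equivalents.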

[9] = qHTS assay to test for compound auto fluorescence at 590 nm (red) in HEK293 cells (AID 720679)
Method in brief: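 Using HEK293 cells at 2,000 per well, the screen added 23 nL of each compound after cell attachment and incubated overnight (37C, 5% CO2). The plate reader then captured red-label fluorescence, Ex/Em 540/590nm.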

[10] = qHTS assay to test for compound auto fluorescence at 535 nm (green) in HEK293 cells (AID 720680)
[11] = qHTS assay to test for compound auto fluorescence at 460 nm (blue) in HEK293 cell free culture (AID 720681)
Method in brief: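 Blue fluorescence (Ex 405/Em 460 nm, triamterene-equivalent) was read immediately after pin transfer of compound or DMSO into medium (DMEM, 10% FBS) without cells.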

[12] = qHTS assay to test for compound auto fluorescence at 535 nm (green) in HEK293 cell free culture (AID 720682)
Method in brief: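 Green-label autofluorescence (485 nm excitation, 535 nm emission) measured on compound added to cell-free culture medium (DMEM, 10% FBS). Output is expressed relative to fluorescein.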

[13] = qHTS assay to test for compound auto fluorescence at 590 nm (red) in HEK293 cell free culture (AID 720683)
Method in brief: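 Red-channel autofluorescence of compounds in culture medium (DMEM, 10% FBS), no cells, measured at 540/590 nm. Rose Bengal sodium is the reference fluorophore for equivalence.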

[14] = qHTS assay to test for compound auto fluorescence at 590 nm (red) in HepG2 cell free culture (AID 720684)
Method in brief: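 Cell-free; medium MEM + 10% FBS; compound or DMSO added by pintool; read Ex 540/Em 590 nm; Rose Bengal sodium as red reference fluorophore.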

[15] = qHTS assay to test for compound auto fluorescence at 460 nm (blue) in HepG2 cell free culture (AID 720685)
Method in brief: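 Cell-free plates of MEM plus 10% FBS received 23 nL compound or DMSO vehicle; blue-channel (405/460 nm) intensity scored against triamterene as reference fluorophore.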

[16] = qHTS assay to test for compound auto fluorescence at 535 nm (green) in HepG2 cell free culture (AID 720686)
[17] = qHTS assay to test for compound auto fluorescence at 460 nm (blue) in HepG2 cells (AID 720687)
Method in brief: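 Blue-channel autofluorescence (Ex/Em 405/460 nm, triamterene-equivalent) was measured after 1 hr compound exposure at 37 C, 5% CO2. Cells were HepG2, plated overnight at 37 C in MEM plus 10% FBS.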

[18] = qHTS assay for small molecule disruptors of the mitochondrial membrane potential (AID 720635); note: potency is the fitted concentration of half-maximal effect
Method in brief: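 Mitochondrial membrane potential tracked with Mito-MPS dye, red aggregates (ex 540/em 590 nm) against green monomers (ex 490/em 535 nm). Compound treatment 1 hr at 37C, dye 30 min in HepG2.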

[19] = biological target: Glucocorticoid receptor (Homo sapiens) (UniProt P04150); assay: qHTS assay to identify small molecule agonists of the glucocorticoid receptor (GR) signaling pathway (AID 720691; active = well fitted activation curve with a large enough effect in the signal ratio in the repeat runs, not every such curve was filed as active; the % refers to the signal ratio); settings: GR-bla HeLa, beta-lactamase reporter ratio, 18 h; activation: at 62.4 µM (top of the series)
Method in brief: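 Steps: seed GR-bla HeLa cells, incubate 4 h at 37 C/5% CO2; pin-transfer DMSO-dissolved compounds; incubate 18 h at 37 C; add LiveBLAzer B/G FRET substrate; after 2 h at room temperature, measure fluorescence.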

[20] = biological target: Glucocorticoid receptor (Homo sapiens) (UniProt P04150); assay: qHTS assay to identify small molecule antagonists of the glucocorticoid receptor (GR) signaling pathway (AID 720692; active = well fitted inhibition curve with a large enough effect in the signal ratio in the repeat runs, not every such curve was filed as active; the % refers to the signal ratio)
Method in brief: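 Antagonism was scored as loss of dexamethasone-driven (5 nM final) reporter signal in HeLa cells bearing a glucocorticoid response element–beta-lactamase construct, after 18 h compound exposure at 37 C and 2 h FRET substrate loading.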
% is set by controls: 0 for no effect and ±100 for the full control effect.

Sequence of Glucocorticoid receptor (Homo sapiens) (P04150 whole entry, looked up): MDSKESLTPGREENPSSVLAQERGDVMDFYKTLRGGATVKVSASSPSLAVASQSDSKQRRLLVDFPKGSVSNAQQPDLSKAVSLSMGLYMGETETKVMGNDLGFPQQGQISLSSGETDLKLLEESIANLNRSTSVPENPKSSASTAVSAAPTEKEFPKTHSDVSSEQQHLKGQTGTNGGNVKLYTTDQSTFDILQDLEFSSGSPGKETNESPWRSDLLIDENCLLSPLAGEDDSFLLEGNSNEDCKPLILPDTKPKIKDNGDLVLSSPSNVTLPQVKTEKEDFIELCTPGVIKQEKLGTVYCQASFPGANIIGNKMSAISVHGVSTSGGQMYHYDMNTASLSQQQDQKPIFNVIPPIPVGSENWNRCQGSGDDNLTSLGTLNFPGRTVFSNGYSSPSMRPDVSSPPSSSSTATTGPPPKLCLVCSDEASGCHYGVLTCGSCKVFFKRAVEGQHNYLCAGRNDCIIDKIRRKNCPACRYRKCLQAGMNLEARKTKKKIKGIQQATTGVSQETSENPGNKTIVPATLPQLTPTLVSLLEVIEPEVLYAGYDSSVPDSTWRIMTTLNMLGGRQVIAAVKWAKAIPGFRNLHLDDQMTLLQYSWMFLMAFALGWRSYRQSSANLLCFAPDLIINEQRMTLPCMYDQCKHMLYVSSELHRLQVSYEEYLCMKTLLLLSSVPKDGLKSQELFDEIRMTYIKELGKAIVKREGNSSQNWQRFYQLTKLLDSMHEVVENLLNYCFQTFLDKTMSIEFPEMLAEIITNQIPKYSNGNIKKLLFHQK

C#CC1(O)CCCCC1
inactive: Potency [1] | Potency [2] | Potency [3] | Potency [4] | Potency [5] | outcome [6] | Potency [7] | Potency [8] | outcome [9] | outcome [10] | Potency [11] | outcome [12] | outcome [13] | outcome [14] | Potency [15] | Potency [16] | Potency [17]

COCCC#N
inactive: Potency [1] | Potency [2] | Potency [3] | Potency [4] | Potency [5] | Potency [18] | outcome [6] | Potency [7] | Potency [8] | outcome [9] | outcome [10] | Potency [11] | outcome [12] | outcome [14] | Potency [15] | Potency [16] | Potency [17] | Potency [19] | Potency [20]

O=[N+]([O-])c1ccccc1-c1ccccc1
inactive: Potency [1] | Potency [2] | Potency [3] | Potency [4] | Potency [5] | Potency [18] | outcome [6] | Potency [7] | Potency [8] | outcome [9] | outcome [10] | Potency [11] | outcome [12] | outcome [13] | outcome [14] | Potency [15] | Potency [16] | Potency [17]

Clc1c(Cl)c(Cl)c(Cl)c(Cl)c1Cl
inactive: activation [1] -4.73% [at 8.3 µM] | activation [2] 3.25% [at 8.08 µM] | activity change, negative = cytotoxicity [3] -24.8% [at 8.08 µM] | activity, negative = cytotoxicity [4] 8.7% [at 8.08 µM] | activity change, negative = cytotoxicity [5] 3.14% [at 8.08 µM] | fluorescence, relative to Rose Bengal [6] -0.0012% [at 3.72 µM] | fluorescence, % of fluorescein control [7] -0.0433% [at 3.72 µM] | fluorescence, % of triamterene [8] -0.0308% [at 3.72 µM] | fluorescence, % of fluorescein [10] 0.081% [at 3.72 µM] | fluorescence, % of fluorescent control [11] -0.026% [at 3.72 µM] | activity change [12] 0.0009% [at 3.72 µM] | fluorescence, % of fluorescent control [13] 0.029% [at 3.72 µM] | fluorescence, % of Rose Bengal [14] -0.0219% [at 3.72 µM] | fluorescence, % of fluorescent control [15] 0.0528% [at 3.72 µM] | fluorescence, % of fluorescein control [16] -0.0548% [at 3.72 µM] | fluorescence, % of fluorescent control [17] -0.0163% [at 3.72 µM] | activation [19] -0.383% [at 6.9 µM] | activity change, negative = inhibition [20] -10.3% [at 7.04 µM]

O=Cc1ccccc1
inactive: Potency [1] | Potency [2] | Potency [3] | Potency [4] | Potency [5] | Potency [18] | outcome [6] | Potency [7] | Potency [8] | outcome [9] | outcome [10] | Potency [11] | outcome [12] | outcome [13] | outcome [14] | Potency [15] | Potency [16] | Potency [17]

CC(=O)C(Cl)C(=O)N(C)C (stereo unspecified)
inactive: Potency [1] | Potency [2] | Potency [3] | Potency [4] | Potency [5] | outcome [6] | Potency [7] | Potency [8] | outcome [9] | Potency [11] | outcome [13] | outcome [14] | Potency [15] | Potency [17]

Nc1nc(N)nc(Cl)n1
inactive: Potency [1] | Potency [2] | Potency [3] | Potency [4] | Potency [5] | Potency [18] | outcome [6] | Potency [7] | Potency [8] | outcome [9] | outcome [10] | Potency [11] | outcome [12] | outcome [13] | outcome [14] | Potency [15] | Potency [17] | Potency [19] | Potency [20]

CCCCON=O
inactive: Potency [1] | Potency [2] | Potency [3] | Potency [4] | Potency [5] | Potency [7] | Potency [8] | outcome [10] | Potency [11] | outcome [12] | outcome [13] | outcome [14] | Potency [15] | Potency [16] | Potency [17] | Potency [19] | Potency [20]

C=Cc1cccc(CCl)c1
inactive: Potency [1] | Potency [2] | Potency [3] | Potency [4] | Potency [5] | Potency [18] | outcome [6] | Potency [7] | Potency [8] | outcome [9] | outcome [10] | Potency [11] | outcome [12] | outcome [14] | Potency [15] | Potency [16] | Potency [17] | Potency [19] | Potency [20]

Nc1cc(Cl)ccc1Cl
inactive: Potency [1] | Potency [2] | Potency [3] | Potency [4] | Potency [5] | outcome [6] | Potency [7] | Potency [8] | outcome [9] | outcome [10] | Potency [11] | outcome [12] | outcome [13] | outcome [14] | Potency [15] | Potency [16] | Potency [17] | Potency [19] | Potency [20]

COC(=O)c1ccccc1S(=O)(=O)NC(=O)Nc1nc(C)nc(OC)n1
inactive: Potency [1] | Potency [2] | Potency [3] | Potency [4] | Potency [5] | outcome [6] | Potency [7] | Potency [8] | outcome [10] | Potency [11] | outcome [13] | outcome [14] | Potency [15] | Potency [16] | Potency [17]

CNC(C)(C)Cc1ccccc1
inactive: Potency [1] | Potency [2] | Potency [3] | Potency [4] | Potency [5] | fluorescence, relative to Rose Bengal [6] -0.065% [at 18.6 µM] | fluorescence, % of fluorescein control [7] -0.216% [at 18.6 µM] | fluorescence, % of triamterene [8] 0.0048% [at 18.6 µM] | fluorescence, % of fluorescent control [9] 0.101% [at 18.6 µM] | fluorescence, % of fluorescein [10] 0.0122% [at 18.6 µM] | fluorescence, % of fluorescent control [11] -0.0376% [at 18.6 µM] | activity change [12] 0.136% [at 18.6 µM] | fluorescence, % of fluorescent control [13] -0.277% [at 18.6 µM] | fluorescence, % of Rose Bengal [14] -0.143% [at 18.6 µM] | fluorescence, % of fluorescein control [16] 0.134% [at 18.6 µM] | fluorescence, % of fluorescent control [17] -0.0567% [at 18.6 µM] | Potency [19] | Potency [20]

CC(C)c1c(CN(C)C(C)Cc2ccccc2)n(C)n(-c2ccccc2)c1=O (stereo unspecified)
inactive: Potency [1] | Potency [2] | Potency [3] | Potency [4] | Potency [5] | Potency [18] | fluorescence, % of fluorescein control [7] -0.0089% [at 18.6 µM] | fluorescence, % of triamterene [8] -0.225% [at 18.6 µM] | fluorescence, % of fluorescent control [9] -0.993% [at 18.6 µM] | fluorescence, % of fluorescein [10] -0.0005% [at 18.6 µM] | fluorescence, % of fluorescent control [11] 0.024% [at 18.6 µM] | activity change [12] -0.0364% [at 18.6 µM] | fluorescence, % of fluorescent control [13] 0.362% [at 18.6 µM] | fluorescence, % of Rose Bengal [14] -0.353% [at 18.6 µM] | fluorescence, % of fluorescent control [15] -0.0993% [at 18.6 µM] | fluorescence, % of fluorescein control [16] -0.009% [at 18.6 µM] | fluorescence, % of fluorescent control [17] 0.105% [at 18.6 µM] | Potency [19] | Potency [20]

CC(C)(C)c1ccc(OP(=O)(Oc2ccccc2)Oc2ccccc2)cc1
inactive: Potency [1] | Potency [2] | Potency [3] | Potency [4] | Potency [7] | Potency [8] | outcome [9] | outcome [10] | Potency [11] | outcome [12] | outcome [13] | outcome [14] | Potency [15] | Potency [16] | Potency [17]
active: Potency [18] 9.75 µM
